According to PubChem BioAssay (NCATS):
Several values for one entry are separate records, joined by “and”; a condition that tells them apart may be missing. Identical values can stand only once. Results filed as inconclusive are left out. Activity calls are given as the source filed them. Unless noted, the call rests on the fitted dose curve; in most records, active means well fitted curve in either direction with a large enough effect (not every such curve was filed as active); inconclusive means small, poorly fitted or top-dose-only effect, or another doubt; inactive means flat fitted curve, though single readings scatter.

What was measured:
[1] = AP1 Signaling Pathway (AID 357); settings: ME-180 AP-1-bla reporter, EGF-induced, beta-lactamase ratio, 5 h;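 further: ME-180 reporter cells stimulated with EGF at its EC50 level; on the % scale 0 is the no-effect control and ±100 the full control effect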
Procedure, shortened: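 Modulation of EGF-driven AP-1 transcription was assessed with a beta-lactamase reporter in ME-180 cells. Compound and EC50 EGF were co-incubated 5 hours at 37 °C before 2.5-hour CCF4 loading at room temperature and dual-emission reading.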

[2] = molecular target: Cytochrome P450 1A2 (Homo sapiens) (UniProt P05177); assay: p450-cyp1a2 (AID 410; calls by dose curve;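 further: -100% = full effect of reference inhibitor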); settings: recombinant CYP1A2, luciferin-ME demethylation, luminescence; series mostly up to 57 µM
Chain of Cytochrome P450 1A2 (Homo sapiens) (P05177 whole entry, looked up): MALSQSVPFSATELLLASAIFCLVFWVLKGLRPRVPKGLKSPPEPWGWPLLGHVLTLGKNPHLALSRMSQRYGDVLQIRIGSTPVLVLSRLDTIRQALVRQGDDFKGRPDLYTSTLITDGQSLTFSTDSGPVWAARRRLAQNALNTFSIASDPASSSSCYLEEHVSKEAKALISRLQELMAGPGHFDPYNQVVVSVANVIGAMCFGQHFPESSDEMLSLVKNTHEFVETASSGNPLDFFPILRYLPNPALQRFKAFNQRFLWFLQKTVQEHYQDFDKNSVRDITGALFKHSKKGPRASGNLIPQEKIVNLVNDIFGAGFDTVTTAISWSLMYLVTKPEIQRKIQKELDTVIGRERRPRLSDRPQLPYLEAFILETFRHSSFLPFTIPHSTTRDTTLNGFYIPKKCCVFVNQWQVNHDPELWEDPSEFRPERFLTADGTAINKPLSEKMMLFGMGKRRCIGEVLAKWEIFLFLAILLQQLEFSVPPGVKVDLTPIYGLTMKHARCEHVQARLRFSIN
Procedure, shortened: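 Luminescent readout of luciferin formed from Luciferin-ME by human CYP1A2; data normalized against complete inhibition by 57 uM furafylline. Enzyme 20nM, substrate 100uM at Km, 100mM KPO4 buffer, 60 min reaction at room temperature.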

[3] = NFAT Signaling Pathway (AID 444); settings: Jurkat NFAT-bla M1, carbachol, beta-lactamase ratio, 5 h;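 further: carbachol stimulus at about its EC50 of 1 µM final; on the % scale 0 is the no-effect control and ±100 the full control effect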
Procedure, shortened: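 Jurkat cells carrying an NFAT-driven β-lactamase reporter and co-transfected muscarinic M1 receptor were treated with compound plus carbachol (1 uM final, an EC50 level) for 5 h at 37 °C. CCF4 loading followed for 1 h at RT; 460/530 nm ratio gave %activity.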

[4] = Stat Signaling Pathway (AID 446); settings: ME-180 SIE beta-lactamase reporter, IL-6 stimulated, 5 h;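 further: ME-180 cervical cancer cells given 40 pM IL-6 alongside compound; SIE-controlled beta-lactamase reporter measured as 460/530 nm FRET emission ratio; on the % scale 0 is the no-effect control and ±100 the full control effect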
Procedure, shortened: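 Screening format detects activators and inhibitors alike: ME-180 SIE-bla cells stimulated at 40 pM IL-6 for 5 hrs with compound, then dual-emission beta-lactamase read at 405 nm excitation.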

[5] = molecular target: Glucocorticoid receptor (Homo sapiens) (UniProt P04150); assay: GR-GFP Redistribution (AID 450;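 active means compounds whose dose series gives a full or clear partial fitted curve of increased nuclear translocation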; further: potency means the concentration at half of the fitted maximal effect); settings: U2OS GR-GFP nuclear translocation, laser cytometry, 2 h
Chain of Glucocorticoid receptor (Homo sapiens) (P04150 whole entry, looked up, the tested form may be a part): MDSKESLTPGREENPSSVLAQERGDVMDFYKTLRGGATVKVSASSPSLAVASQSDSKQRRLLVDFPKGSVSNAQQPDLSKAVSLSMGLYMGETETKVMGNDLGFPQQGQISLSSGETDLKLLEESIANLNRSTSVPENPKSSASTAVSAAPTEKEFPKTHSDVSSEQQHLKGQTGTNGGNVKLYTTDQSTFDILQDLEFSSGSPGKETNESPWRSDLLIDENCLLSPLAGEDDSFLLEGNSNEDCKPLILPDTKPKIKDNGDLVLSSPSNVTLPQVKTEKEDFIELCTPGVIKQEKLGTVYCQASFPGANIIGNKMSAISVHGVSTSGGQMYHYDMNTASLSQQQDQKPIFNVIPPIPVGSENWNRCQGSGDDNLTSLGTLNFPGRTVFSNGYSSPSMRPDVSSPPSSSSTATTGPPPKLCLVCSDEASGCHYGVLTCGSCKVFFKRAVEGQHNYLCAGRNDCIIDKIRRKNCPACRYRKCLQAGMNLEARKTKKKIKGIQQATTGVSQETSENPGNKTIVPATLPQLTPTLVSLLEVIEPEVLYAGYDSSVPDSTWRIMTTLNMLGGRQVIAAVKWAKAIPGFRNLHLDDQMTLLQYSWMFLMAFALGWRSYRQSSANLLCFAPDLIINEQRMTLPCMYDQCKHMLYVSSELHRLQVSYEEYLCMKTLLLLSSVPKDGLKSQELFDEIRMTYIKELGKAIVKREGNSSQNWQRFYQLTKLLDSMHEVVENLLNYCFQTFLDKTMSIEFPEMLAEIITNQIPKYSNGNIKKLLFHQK

[6] = molecular target: Glucocorticoid receptor (Homo sapiens) (UniProt P04150); assay: GR-EFC Redistribution (AID 451; calls by dose curve; further: potency means the concentration at half of the fitted maximal effect); settings: CHO-K1 GR-EFC translocation, beta-gal luminescence, 2 h
Procedure, shortened: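 CHO-K1 cells stably expressing nuclear-localized β-gal enzyme acceptor and GR fused C-terminally to the enzyme donor fragment; ligand-driven nuclear translocation restores β-gal by complementation. Compounds titrated up to 46 uM final, 2 h at 37 °C; luminescence read.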

[7] = molecular target: Mitogen-activated protein kinase 10 (Mus musculus) (UniProt Q61831); assay: JNK3 AlphaScreen Assay (AID 530); settings: JNK3 lysate, c-Jun phosphorylation; series mostly up to 57.1 µM;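 further: kinase came from lysate of stimulated human HepG2 cells; signal reports phosphorylation of biotinylated GST-cJun 1-79 at Ser73 with 10 µM ATP; on the % scale 0 is the no-effect control and ±100 the full control effect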
Procedure, shortened: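 Inhibitors reduce antibody binding to phosphorylated biotin-cJun, lowering AlphaScreen luminescence. Lysates from HepG2 cells pre-activated by IL-1beta plus TNF-alpha supplied JNK3; compounds were titrated.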

[8] = molecular target: 3',5'-cyclic-AMP phosphodiesterase 4B (Homo sapiens) (UniProt Q07343); assay: qHTS Assay for Inhibitors of PDE-IV (AID 607; active means well fitted activation curve with a large enough effect in the main read-out, with a control signal flat, not every such curve was filed as active; further: % of control where 0% means no effect); settings: HEK293 ACTOne CNG channel cells, membrane potential fluorescence; series mostly up to 22.9 µM
Chain of 3',5'-cyclic-AMP phosphodiesterase 4B (Homo sapiens) (Q07343 whole entry, looked up): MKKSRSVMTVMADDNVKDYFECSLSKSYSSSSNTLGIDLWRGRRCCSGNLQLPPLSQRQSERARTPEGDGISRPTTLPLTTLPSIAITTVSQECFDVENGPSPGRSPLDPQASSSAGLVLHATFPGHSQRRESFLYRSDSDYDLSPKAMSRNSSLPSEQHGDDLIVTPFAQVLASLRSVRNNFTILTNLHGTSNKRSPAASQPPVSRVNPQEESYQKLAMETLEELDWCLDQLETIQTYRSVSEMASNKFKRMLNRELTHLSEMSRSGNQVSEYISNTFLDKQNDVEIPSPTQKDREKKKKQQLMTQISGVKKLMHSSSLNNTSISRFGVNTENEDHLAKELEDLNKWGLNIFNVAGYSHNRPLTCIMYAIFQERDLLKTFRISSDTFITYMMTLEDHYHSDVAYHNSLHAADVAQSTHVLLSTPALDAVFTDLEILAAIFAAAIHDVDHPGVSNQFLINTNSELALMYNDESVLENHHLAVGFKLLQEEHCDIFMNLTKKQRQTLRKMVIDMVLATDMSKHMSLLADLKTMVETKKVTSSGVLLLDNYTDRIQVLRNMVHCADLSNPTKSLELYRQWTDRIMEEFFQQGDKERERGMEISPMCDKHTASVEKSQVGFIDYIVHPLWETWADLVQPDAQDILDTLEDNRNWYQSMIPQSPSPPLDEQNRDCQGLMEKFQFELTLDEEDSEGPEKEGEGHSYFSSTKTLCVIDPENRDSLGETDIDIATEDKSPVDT
Procedure, shortened: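 The readout is membrane depolarisation from a cAMP-sensing CNG channel, detected with a potential dye at ex 535/em 590. Cells were HEK293-derived (endogenous PDE-IV) at 1000 cells/well, titrated up to 22.9 uM final.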

[9] = molecular target: Guanine nucleotide-binding protein G(i) subunit alpha-1 (Homo sapiens) (UniProt P63096); assay: qHTS Assay for Inhibitors of RGS12 GoLoco Motif Activity (Green Fluorophore) (AID 879; active means well fitted curve in the direction sought with a large enough effect; an effect the other way counts as inactive or inconclusive;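 further: 0% = labeled peptide with Gαi1 and full inhibition = labeled peptide alone without protein; negative values mean loss of peptide binding seen as reduced polarization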); settings: Galphai1/FITC-RGS12 GoLoco peptide, fluorescence polarization; series mostly up to 57.1 µM
Chain of Guanine nucleotide-binding protein G(i) subunit alpha-1 (Homo sapiens) (P63096 whole entry, looked up): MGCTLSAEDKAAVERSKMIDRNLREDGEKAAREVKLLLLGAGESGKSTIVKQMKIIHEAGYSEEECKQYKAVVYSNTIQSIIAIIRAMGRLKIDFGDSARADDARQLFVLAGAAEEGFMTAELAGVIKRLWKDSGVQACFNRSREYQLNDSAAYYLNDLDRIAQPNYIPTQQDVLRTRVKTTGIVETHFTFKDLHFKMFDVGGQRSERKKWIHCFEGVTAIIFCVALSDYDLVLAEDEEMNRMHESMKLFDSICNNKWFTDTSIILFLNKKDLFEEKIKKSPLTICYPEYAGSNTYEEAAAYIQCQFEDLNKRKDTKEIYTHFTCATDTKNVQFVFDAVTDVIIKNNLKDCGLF
Procedure, shortened: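 Fluorescence polarization assay: 50 nM Gαi1 with 10 nM FITC-labeled RGS12 GoLoco peptide in 10 mM Tris pH 7.5, 150 mM NaCl, 0.1 mM GDP, 0.05% NP40, 10 min at room temperature with compound.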

[10] = molecular target: Pyruvate kinase (Leishmania mexicana) (UniProt Q27686); assay: qHTS Validation Assay for Inhibitors of Leishmania Mexicana Pyruvate Kinase (AID 945; active means well fitted curve in the direction sought with a large enough effect; an effect the other way counts as inactive or inconclusive;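 further: 0% = DMSO only neutral control wells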); settings: purified L. mexicana pyruvate kinase, enzyme activity, E451W mutant enzyme; series mostly up to 57.5 µM
Chain of Pyruvate kinase (Leishmania mexicana) (Q27686 2-499 E452W): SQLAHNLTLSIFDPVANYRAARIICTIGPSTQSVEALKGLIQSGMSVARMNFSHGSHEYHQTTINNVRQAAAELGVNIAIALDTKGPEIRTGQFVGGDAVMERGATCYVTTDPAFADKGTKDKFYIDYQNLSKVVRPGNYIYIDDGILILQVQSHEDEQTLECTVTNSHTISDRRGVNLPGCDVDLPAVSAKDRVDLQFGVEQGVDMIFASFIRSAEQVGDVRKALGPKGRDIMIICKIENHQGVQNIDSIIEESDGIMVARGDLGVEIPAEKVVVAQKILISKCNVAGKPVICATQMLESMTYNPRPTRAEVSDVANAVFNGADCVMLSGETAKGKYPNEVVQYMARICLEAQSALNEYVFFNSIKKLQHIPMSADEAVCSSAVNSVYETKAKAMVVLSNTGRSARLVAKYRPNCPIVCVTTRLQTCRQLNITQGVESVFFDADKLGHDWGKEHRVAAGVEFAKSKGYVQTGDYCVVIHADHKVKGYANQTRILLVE
Procedure, shortened: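 Compounds are tested as eight-point concentration series. Reactions contain 0.2 nM LmPYK E451W, 0.5 mM PEP, 0.1 mM ADP, 7 mM MgCl2 and 50 mM KCl at pH 7.2, run 1 h at room temperature, then read by PKLight luminescence.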

[11] = molecular target: Alpha-galactosidase A (Homo sapiens) (UniProt P06280); assay: Counterscreen for Glucocerebrosidase Inhibitors: qHTS Assay for Human alpha-Galactosidase at pH 4.5 (AID 992; active means well fitted curve in the direction sought with a large enough effect; an effect the other way counts as inactive or inconclusive; further: 0% is about no effect); settings: purified enzyme, fluorogenic substrate; series mostly up to 76.9 µM
Chain of Alpha-galactosidase A (Homo sapiens) (P06280 whole entry, looked up): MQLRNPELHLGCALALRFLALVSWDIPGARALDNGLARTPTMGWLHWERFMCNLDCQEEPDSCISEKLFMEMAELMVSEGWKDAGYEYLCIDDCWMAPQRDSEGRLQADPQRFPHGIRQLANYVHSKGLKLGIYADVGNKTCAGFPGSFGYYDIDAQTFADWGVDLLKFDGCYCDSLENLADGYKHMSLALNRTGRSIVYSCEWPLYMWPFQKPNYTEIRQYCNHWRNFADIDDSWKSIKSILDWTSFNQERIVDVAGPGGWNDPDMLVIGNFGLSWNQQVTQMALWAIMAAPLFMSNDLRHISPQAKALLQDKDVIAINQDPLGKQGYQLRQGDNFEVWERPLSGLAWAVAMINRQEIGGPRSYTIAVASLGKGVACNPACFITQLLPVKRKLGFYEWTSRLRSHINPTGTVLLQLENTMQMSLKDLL
Procedure, shortened: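 Concentration-response curves (0.7 nM to 77 uM final) were modeled with the Hill equation to give AC50. Reactions: 2 nM enzyme, 80 uM fluorogenic alpha-galactoside, pH 4.5 citric acid buffer, 20 min, room temperature.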

[12] = molecular target: alpha-glucosidase (Oryza sativa, rice) (UniProt Q653V4); assay: Counterscreen for Glucocerebrosidase Inhibitors: qHTS Assay for Rice alpha-Glucosidase at pH 5.0 (AID 997; active means well fitted curve in the direction sought with a large enough effect; an effect the other way counts as inactive or inconclusive;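 further: 0% = full activity with enzyme and -100% = basal without enzyme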); settings: rice alpha-glucosidase enzyme activity; series mostly up to 76.9 µM
Procedure, shortened: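 Rice alpha-glucosidase (4 nM final) with 400 uM 4-methylumbelliferyl-alpha-D-glucopyranoside in citrate buffer pH 5.0, 20 min at room temperature, stopped at pH 10; fluorescence 365/440 nm, compounds 0.7 nM–77 uM, AC50 from Hill fits.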

[13] = qHTS Assay for Lipid Storage Modulators (AID 1519; calls by dose curve); settings: Drosophila S3 cells, BODIPY lipid droplet/cell ratio, laser cytometry, cells loaded with oleic acid
Procedure, shortened: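 Cells seeded at 5,000 per well were treated with compounds over a concentration series and loaded with oleic acid (400 uM, as added). Lipid droplet fluorescence (488 nm excitation, 500-530 nm channel) was read by laser-scanning cytometry and normalized to 20 uM Triacsin C.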

[14] = molecular target: Ubiquitin carboxyl-terminal hydrolase 1 (Homo sapiens) (UniProt O94782); assay: Inhibitors of USP1/UAF1: Pilot qHTS (AID 504865; active means well fitted curve in the direction sought with a large enough effect; an effect the other way counts as inactive or inconclusive;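 further: rhodamine fluorescence freed from ubiquitin-rhodamine substrate followed over time; top concentration of the series differs between compounds; on the % scale 0 is the no-effect control and ±100 the full control effect; nearly all actives have a fitted effect of over 35% in size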); settings: purified USP1/UAF1, Ub-rhodamine cleavage fluorescence; series mostly up to 54.9 µM
Chain of Ubiquitin carboxyl-terminal hydrolase 1 (Homo sapiens) (O94782 whole entry, looked up): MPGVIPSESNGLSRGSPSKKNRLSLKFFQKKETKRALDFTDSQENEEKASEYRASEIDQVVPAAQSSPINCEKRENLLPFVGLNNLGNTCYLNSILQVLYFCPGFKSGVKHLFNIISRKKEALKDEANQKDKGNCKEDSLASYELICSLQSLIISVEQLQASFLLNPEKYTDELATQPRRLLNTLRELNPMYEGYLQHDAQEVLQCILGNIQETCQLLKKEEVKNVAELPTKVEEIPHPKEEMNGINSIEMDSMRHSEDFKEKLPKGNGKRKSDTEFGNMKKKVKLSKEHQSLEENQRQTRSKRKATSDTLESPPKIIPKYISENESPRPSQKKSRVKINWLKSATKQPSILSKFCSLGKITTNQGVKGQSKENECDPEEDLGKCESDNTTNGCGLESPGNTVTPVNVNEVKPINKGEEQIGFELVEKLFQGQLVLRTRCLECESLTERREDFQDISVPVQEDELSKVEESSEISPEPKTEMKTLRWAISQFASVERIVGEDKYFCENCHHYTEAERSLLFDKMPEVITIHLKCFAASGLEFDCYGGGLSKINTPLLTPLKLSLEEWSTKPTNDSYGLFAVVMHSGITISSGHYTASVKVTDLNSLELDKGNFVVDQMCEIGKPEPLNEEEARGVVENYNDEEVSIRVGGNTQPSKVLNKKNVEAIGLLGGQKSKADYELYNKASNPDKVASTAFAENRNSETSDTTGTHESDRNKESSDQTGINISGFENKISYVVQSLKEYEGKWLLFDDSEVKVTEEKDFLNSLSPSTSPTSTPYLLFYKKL
Procedure, shortened: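 USP1/UAF1 complex (1nM) preincubated with compound 15 min at room temperature, then Ub-Rho substrate (150nM final) added. Fluorescence read kinetically at 480/540 nm, 6 reads every 60 seconds. Buffer: 50mM HEPES pH 7.8, 0.5mM EDTA, 0.1 mg/ml BSA, 1mM TCEP, 0.01% Tween-20.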

[15] = qHTS profiling for inhibitors of Plasmodium falciparum proliferation (AID 504749; active means well fitted curve in the direction sought with a large enough effect; an effect the other way counts as inactive or inconclusive;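 further: 0% = DMSO vehicle and full inhibition = artemisinin control; nearly all actives have a fitted effect of over 60% in size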); settings: P. falciparum in erythrocytes, SYBR Green DNA, 72 h, at 28.7 µM (top of the series)
Procedure, shortened: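 Parasite proliferation within erythrocytes, 72 h exposure. Endpoint: SYBR Green I fluorescence after overnight lysis at room temperature. Controls: 0.29 uM artemisinin, DMSO.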

[16] = molecular target: Cytochrome P450 3A4 (Homo sapiens) (UniProt P08684); assay: qHTS Assay for Activators of Cytochrome P450 3A4 (AID 885; active means well fitted curve in the direction sought with a large enough effect; an effect the other way counts as inactive or inconclusive; further: nearly all actives have a fitted effect of over 65% in size); settings: recombinant CYP3A4, Luciferin-PPXE luminescence, 60 min; series mostly up to 57.1 µM
Procedure, shortened: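 Steps: enzyme/substrate mix dispensed; compound added, 10 min RT; NADPH regeneration solution added, 60 min RT; luciferin detection buffer stops reaction; 20 min later luminescence measured.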

[17] = molecular target: Lysosomal acid glucosylceramidase (Homo sapiens) (UniProt P04062); assay: Glucocerebrosidase-p2 (AID 348; in the data active means potency below about 10 µM; further: potency means the concentration at half of the fitted maximal effect); settings: purified GBA, blue fluorogenic substrate, 40 min
Chain of Lysosomal acid glucosylceramidase (Homo sapiens) (P04062 whole entry, looked up): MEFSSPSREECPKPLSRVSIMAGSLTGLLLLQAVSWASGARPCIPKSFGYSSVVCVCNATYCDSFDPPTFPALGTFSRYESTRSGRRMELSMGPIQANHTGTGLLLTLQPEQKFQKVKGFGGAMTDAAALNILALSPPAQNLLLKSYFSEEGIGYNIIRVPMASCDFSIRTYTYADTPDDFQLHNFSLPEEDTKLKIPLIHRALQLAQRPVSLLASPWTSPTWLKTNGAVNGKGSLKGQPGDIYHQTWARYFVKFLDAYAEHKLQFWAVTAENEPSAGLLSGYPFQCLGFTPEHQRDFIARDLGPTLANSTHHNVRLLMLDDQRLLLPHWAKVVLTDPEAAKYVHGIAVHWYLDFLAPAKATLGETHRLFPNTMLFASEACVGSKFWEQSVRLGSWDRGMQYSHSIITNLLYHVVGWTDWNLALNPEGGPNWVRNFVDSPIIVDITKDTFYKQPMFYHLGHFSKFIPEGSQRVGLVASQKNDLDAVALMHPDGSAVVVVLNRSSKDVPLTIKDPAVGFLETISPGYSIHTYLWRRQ
Procedure, shortened: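 Compounds titrated from 0.6 nM upwards against 0.2 nM enzyme in pH 5.9 citric acid/KH2PO4, taurocholate, tween-20; blue fluorogenic substrate 80 uM, 40 min room temperature, stopped and read Ex 365/Em 440 for AC50.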

[18] = Confirmation and Secondary Assay for Modulators of Hemoglobin Beta Chain Splicing at IVS2 654 locus (AID 910; active means well fitted curve in the direction sought with a large enough effect; an effect the other way counts as inactive or inconclusive;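 further: per-well total GFP intensity by laser scanning cytometry after 2-day treatment; % of control where 0% means no effect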); settings: HeLa EGFP-654 splicing reporter, GFP fluorescence, 48 h; series mostly up to 38.3 µM
Procedure, shortened: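 HeLa cells stably carrying EGFP interrupted by mutant beta-globin IVS2-654 intron (CMV-driven) were treated with compound for 2 days at 37C; corrected splicing was scored as total peak GFP intensity per well (488 nm excitation, 500-520 nm emission).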

[19] = Confirmation and Secondary Assay for Modulators of Hemoglobin Beta Chain Splicing at IVS2 705 locus (AID 930; active means well fitted curve in the direction sought with a large enough effect; an effect the other way counts as inactive or inconclusive;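 further: HeLa cells stably expressing the EGFP-705 splicing reporter; GFP fluorescence per well restored by corrected splicing of the IVS2-705 intron in EGFP; % of control where 0% means no effect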); settings: HeLa EGFP-705 splicing reporter, GFP fluorescence, 48 h; series mostly up to 38.3 µM
Procedure, shortened: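 Fluorescence gain (488 nm laser, 500-520 nm PMT) reflects restored correct splicing of a mutant IVS2-705 intron inside EGFP in stably transfected HeLa cells after 2-day compound treatment.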

[20] = measured here: cell count channel max response
[21] = measured here: lipid channel max response
[22] = at 7.69 µM (top of the series) unless noted

CCCN[C@@H](C)C(=O)Nc1ccccc1C
11.7%: max response [13, 20]
inactive: activity change, negative = inhibition ([1]; at 17.2 µM (top of the series)) -5.22% | activity change, negative = inhibition ([1]; at 38 µM (top of the series)) 7.83% | Potency [2] | activity change, negative = inhibition ([3]; at 17.2 µM (top of the series)) -7.99% | activity change, negative = inhibition ([3]; at 38 µM (top of the series)) 0.91% | activity, negative = inhibition ([4]; at 17.2 µM (top of the series)) -2.53% | activity, negative = inhibition ([4]; at 38 µM (top of the series)) -11.1% | Potency [5] > 46 µM and > 20.6 µM | Potency [6] > 46 µM and > 20.6 µM | Potency [7] | Potency [8] | Potency [9] | outcome [10] | outcome [11] | outcome [12] | activity change, negative = inhibition ([13]; at 25.7 µM (top of the series)) -0.0308% | Potency [14] | activity, negative = inhibition ([15]; parasite line A) 7.59% | activity, negative = inhibition ([15]; parasite line B) 9.71%
11.2%: max response [13, 21]

CCCCCN(CCCCC)C(=O)[C@H](CCC(=O)O)NC(=O)c1ccc(Cl)c(Cl)c1
inactive: activity change, negative = inhibition ([1]; at 17.2 µM (top of the series)) -2.01% | activity change, negative = inhibition ([1]; at 38 µM (top of the series)) 3.64% | Potency [2] | activity change, negative = inhibition ([3]; at 17.2 µM (top of the series)) -6.01% | activity change, negative = inhibition ([3]; at 38 µM (top of the series)) -3.5% | activity, negative = inhibition ([4]; at 17.2 µM (top of the series)) -27.7% | activity, negative = inhibition ([4]; at 38 µM (top of the series)) -25.5% | Potency [5] > 46 µM and > 20.6 µM | Potency [6] > 46 µM and > 20.6 µM | Potency [7] | Potency [9] | Potency [16] | outcome [10] | outcome [11] | outcome [12] | activity change, negative = inhibition ([13]; at 25.7 µM (top of the series)) -1.39% | Potency [14]
-23.7%: max response [13, 20]
-25%: max response [13, 21]

Cc1cccc(CNc2ncnc3ccc(-c4cccc(NS(C)(=O)=O)c4)cc23)c1
-18.6%: max response [13, 21]
-15.4%: max response [13, 20]
inactive: Potency [17] > 11.4 µM | activity change, negative = inhibition [3, 22] 12.3% | activity, negative = inhibition [4, 22] -1.79% | Potency [5] > 46 µM | Potency [6] > 46 µM | Potency [7] | Potency [8] | Potency [18] | outcome [19] | activity change, negative = inhibition ([13]; at 57.5 µM (top of the series)) -4.87%

O=C(O)CNC(=O)[C@@H](CS)Cc1ccccc1
-2.84%: max response [13, 20]
inactive: activity change, negative = inhibition ([1]; at 17.2 µM (top of the series)) 1.14% | activity change, negative = inhibition ([1]; at 38 µM (top of the series)) -1.37% | Potency [2] | activity change, negative = inhibition ([3]; at 17.2 µM (top of the series)) 3.12% | activity change, negative = inhibition ([3]; at 38 µM (top of the series)) -2.03% | activity, negative = inhibition ([4]; at 17.2 µM (top of the series)) 14.5% | activity, negative = inhibition ([4]; at 38 µM (top of the series)) 26.3% | Potency [5] > 46 µM and > 20.6 µM | Potency [6] > 46 µM and > 20.6 µM | Potency [7] | Potency [8] | Potency [9] | outcome [10] | outcome [11] | outcome [12] | activity change, negative = inhibition ([13]; at 25.7 µM (top of the series)) -1.09%
-4.92%: max response [13, 21]

CN(C)[C@@H]1C(=O)C(C(N)=O)=C(O)[C@]2(O)C(=O)C3=C(O)c4c(O)ccc(Cl)c4[C@H](O)[C@H]3C[C@@H]12
8.96%: max response [13, 21]
4.73%: max response [13, 20]
inactive: activity change, negative = inhibition ([1]; at 17.2 µM (top of the series)) -2.16% | activity change, negative = inhibition ([1]; at 38 µM (top of the series)) -12.4% | Potency [2] | activity change, negative = inhibition ([3]; at 17.2 µM (top of the series)) -15.3% | activity change, negative = inhibition ([3]; at 38 µM (top of the series)) -6.38% | activity, negative = inhibition ([4]; at 17.2 µM (top of the series)) -1.53% | activity, negative = inhibition ([4]; at 38 µM (top of the series)) 3.61% | Potency [5] > 46 µM and > 20.6 µM | Potency [6] > 46 µM and > 20.6 µM | Potency [7] | Potency [8] | Potency [9] | outcome [10] | outcome [11] | outcome [12] | activity change, negative = inhibition ([13]; at 25.7 µM (top of the series)) 2.69% | Potency [14] | activity, negative = inhibition ([15]; parasite line A) -26.7%
